Numbering of substitutions follows the chain as printed.
What was measured:
Assay in all cases: PBM; 200 nM protein, PBS
Details in all cases: dsDNA, one strand shown
SIX6 [1] = biological target: T1, SIX6 (Homo sapiens, UniProt O95475 114-200, L167I)
T1 sequence: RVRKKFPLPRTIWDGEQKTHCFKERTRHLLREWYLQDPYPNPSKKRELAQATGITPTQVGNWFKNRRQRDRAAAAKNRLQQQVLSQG

SIX6 [2] = biological target: T2, SIX6 (Homo sapiens, UniProt O95475 114-200, L143V)
T2 sequence: T1 sequence with L30V, I54L

SIX6 [3] = biological target: T3, SIX6 (Homo sapiens, UniProt O95475 114-200, H141N)
T3 sequence: T1 sequence with H28N, I54L

SIX6 [4] = biological target: T4, SIX6 (Homo sapiens, UniProt O95475 114-200, T165P)
T4 sequence: T1 sequence with T52P, I54L

SIX6 [5] = biological target: T5, SIX6 (Homo sapiens, UniProt O95475 114-200, L167M)
T5 sequence: T1 sequence with I54M

SIX6 [6] = biological target: T6, SIX6 (Homo sapiens, UniProt O95475 114-200, L143M)
T6 sequence: T1 sequence with L30M, I54L

SIX6 [7] = biological target: T7, SIX6 (Homo sapiens, UniProt O95475 114-200, L143I)
T7 sequence: T1 sequence with L30I, I54L

SIX6 [8] = biological target: T8, SIX6 (Homo sapiens, UniProt O95475 114-200, T165G)
T8 sequence: T1 sequence with T52G, I54L

SIX6 [9] = biological target: T9, SIX6 (Homo sapiens, UniProt O95475 114-200, T139Q)
T9 sequence: T1 sequence with T26Q, I54L

SIX6 [10] = biological target: T10, SIX6 (Homo sapiens, UniProt O95475 114-200, T165A)
T10 sequence: T1 sequence with T52A, I54L

SIX6 [11] = biological target: T11, SIX6 (Homo sapiens, UniProt O95475 114-200, L167V)
T11 sequence: T1 sequence with I54V

SIX6 [12] = biological target: T12, SIX6 (Homo sapiens, UniProt O95475 114-200)
T12 sequence: T1 sequence with I54L

SIX6 [13] = biological target: T13, SIX6 (Homo sapiens, UniProt O95475 114-200, T165I)
T13 sequence: T1 sequence with T52I, I54L

Row | Sequence | binding signal (SIX6 [1]) | binding signal (SIX6 [2]) | binding signal (SIX6 [3]) | binding signal (SIX6 [4]) | binding signal (SIX6 [5]) | binding signal (SIX6 [6]) | binding signal (SIX6 [7]) | binding signal (SIX6 [8]) | binding signal (SIX6 [9]) | binding signal (SIX6 [10]) | binding signal (SIX6 [11]) | binding signal (SIX6 [12]) | binding signal (SIX6 [13])
1 | GATATCTA | 11.1 upbm affinity estimate (log intensity, higher = more binding, comparable within an allelic series) | 10.4 upbm affinity estimate (log intensity, higher = more binding, comparable within an allelic series) | 11.1 upbm affinity estimate (log intensity, higher = more binding, comparable within an allelic series) | 9.98 upbm affinity estimate (log intensity, higher = more binding, comparable within an allelic series) | 10.8 upbm affinity estimate (log intensity, higher = more binding, comparable within an allelic series) | 10.9 upbm affinity estimate (log intensity, higher = more binding, comparable within an allelic series) | 10.3 upbm affinity estimate (log intensity, higher = more binding, comparable within an allelic series) | 11.1 upbm affinity estimate (log intensity, higher = more binding, comparable within an allelic series) | 11 upbm affinity estimate (log intensity, higher = more binding, comparable within an allelic series) | 11 upbm affinity estimate (log intensity, higher = more binding, comparable within an allelic series) | 10.9 upbm affinity estimate (log intensity, higher = more binding, comparable within an allelic series) | 10.9 upbm affinity estimate (log intensity, higher = more binding, comparable within an allelic series) | 10.9 upbm affinity estimate (log intensity, higher = more binding, comparable within an allelic series)
2 | GTGTATCA | 11.5 upbm affinity estimate (log intensity, higher = more binding, comparable within an allelic series) | 10.5 upbm affinity estimate (log intensity, higher = more binding, comparable within an allelic series) | 11.4 upbm affinity estimate (log intensity, higher = more binding, comparable within an allelic series) | 9.86 upbm affinity estimate (log intensity, higher = more binding, comparable within an allelic series) | 10.9 upbm affinity estimate (log intensity, higher = more binding, comparable within an allelic series) | 11.2 upbm affinity estimate (log intensity, higher = more binding, comparable within an allelic series) | 10.5 upbm affinity estimate (log intensity, higher = more binding, comparable within an allelic series) | 11.5 upbm affinity estimate (log intensity, higher = more binding, comparable within an allelic series) | 11.4 upbm affinity estimate (log intensity, higher = more binding, comparable within an allelic series) | 11.4 upbm affinity estimate (log intensity, higher = more binding, comparable within an allelic series) | 11.2 upbm affinity estimate (log intensity, higher = more binding, comparable within an allelic series) | 11.3 upbm affinity estimate (log intensity, higher = more binding, comparable within an allelic series) | 11.2 upbm affinity estimate (log intensity, higher = more binding, comparable within an allelic series)
3 | GAAAGCGC | 8.91 upbm affinity estimate (log intensity, higher = more binding, comparable within an allelic series) | 8.99 upbm affinity estimate (log intensity, higher = more binding, comparable within an allelic series) | 8.85 upbm affinity estimate (log intensity, higher = more binding, comparable within an allelic series) | 9.04 upbm affinity estimate (log intensity, higher = more binding, comparable within an allelic series) | 8.97 upbm affinity estimate (log intensity, higher = more binding, comparable within an allelic series) | 8.96 upbm affinity estimate (log intensity, higher = more binding, comparable within an allelic series) | 8.97 upbm affinity estimate (log intensity, higher = more binding, comparable within an allelic series) | 9 upbm affinity estimate (log intensity, higher = more binding, comparable within an allelic series) | 9 upbm affinity estimate (log intensity, higher = more binding, comparable within an allelic series) | 9.02 upbm affinity estimate (log intensity, higher = more binding, comparable within an allelic series) | 8.93 upbm affinity estimate (log intensity, higher = more binding, comparable within an allelic series) | 8.96 upbm affinity estimate (log intensity, higher = more binding, comparable within an allelic series) | 8.97 upbm affinity estimate (log intensity, higher = more binding, comparable within an allelic series)
4 | CGATACCC | 11.2 upbm affinity estimate (log intensity, higher = more binding, comparable within an allelic series) | 10.2 upbm affinity estimate (log intensity, higher = more binding, comparable within an allelic series) | 11.3 upbm affinity estimate (log intensity, higher = more binding, comparable within an allelic series) | 9.23 upbm affinity estimate (log intensity, higher = more binding, comparable within an allelic series) | 10.4 upbm affinity estimate (log intensity, higher = more binding, comparable within an allelic series) | 11 upbm affinity estimate (log intensity, higher = more binding, comparable within an allelic series) | 10.4 upbm affinity estimate (log intensity, higher = more binding, comparable within an allelic series) | 11.3 upbm affinity estimate (log intensity, higher = more binding, comparable within an allelic series) | 11.4 upbm affinity estimate (log intensity, higher = more binding, comparable within an allelic series) | 11.2 upbm affinity estimate (log intensity, higher = more binding, comparable within an allelic series) | 10.9 upbm affinity estimate (log intensity, higher = more binding, comparable within an allelic series) | 11.1 upbm affinity estimate (log intensity, higher = more binding, comparable within an allelic series) | 11 upbm affinity estimate (log intensity, higher = more binding, comparable within an allelic series)
5 | ACGATATC | 11.1 upbm affinity estimate (log intensity, higher = more binding, comparable within an allelic series) | 10.2 upbm affinity estimate (log intensity, higher = more binding, comparable within an allelic series) | 11.1 upbm affinity estimate (log intensity, higher = more binding, comparable within an allelic series) | 9.76 upbm affinity estimate (log intensity, higher = more binding, comparable within an allelic series) | 10.6 upbm affinity estimate (log intensity, higher = more binding, comparable within an allelic series) | 11 upbm affinity estimate (log intensity, higher = more binding, comparable within an allelic series) | 10.3 upbm affinity estimate (log intensity, higher = more binding, comparable within an allelic series) | 11.3 upbm affinity estimate (log intensity, higher = more binding, comparable within an allelic series) | 11.2 upbm affinity estimate (log intensity, higher = more binding, comparable within an allelic series) | 11 upbm affinity estimate (log intensity, higher = more binding, comparable within an allelic series) | 10.9 upbm affinity estimate (log intensity, higher = more binding, comparable within an allelic series) | 10.9 upbm affinity estimate (log intensity, higher = more binding, comparable within an allelic series) | 10.8 upbm affinity estimate (log intensity, higher = more binding, comparable within an allelic series)
6 | ACCGCGCC | 8.84 upbm affinity estimate (log intensity, higher = more binding, comparable within an allelic series) | 8.82 upbm affinity estimate (log intensity, higher = more binding, comparable within an allelic series) | 8.81 upbm affinity estimate (log intensity, higher = more binding, comparable within an allelic series) | 8.88 upbm affinity estimate (log intensity, higher = more binding, comparable within an allelic series) | 8.85 upbm affinity estimate (log intensity, higher = more binding, comparable within an allelic series) | 8.81 upbm affinity estimate (log intensity, higher = more binding, comparable within an allelic series) | 8.86 upbm affinity estimate (log intensity, higher = more binding, comparable within an allelic series) | 8.91 upbm affinity estimate (log intensity, higher = more binding, comparable within an allelic series) | 8.95 upbm affinity estimate (log intensity, higher = more binding, comparable within an allelic series) | 8.82 upbm affinity estimate (log intensity, higher = more binding, comparable within an allelic series) | 8.78 upbm affinity estimate (log intensity, higher = more binding, comparable within an allelic series) | 8.78 upbm affinity estimate (log intensity, higher = more binding, comparable within an allelic series) | 8.84 upbm affinity estimate (log intensity, higher = more binding, comparable within an allelic series)
